# In PubChem BioAssay (Tox21):
# Several values for one entry are separate records, joined by “and”; a condition that tells them apart may be missing. Equal values may be shown once. Results filed as inconclusive are left out. Where a call stands in place of a potency, no number is given. Some compounds were tested as several samples or in several runs, with calls that do not always agree. Activity calls are given as the source filed them. Calls follow the shape of the dose curve; as a rule, active = well fitted curve in the direction sought with a large enough effect in the repeat runs; inconclusive = weak or mixed curves; inactive = no such curve, though single readings can be large; an effect the other way counts as inactive or inconclusive.
# Experiments:
# [1] = qHTS RealTime-Glo MT Cell Viability Assay in HepG2 cells - 8 hour (AID 1224873); also: nearly all actives have a fitted effect of over 55% in size; also: potency is read from the fitted curve at half-maximal effect
# Summary of the method: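 Real-time viability: cells seeded at 600 per well together with NanoLuc and cell-permeant prosubstrate, compounds added after 5 h incubation. Luminescence tracked at 0, 8, 16, 24, 32 and 40 h of exposure.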
# [2] = qHTS RealTime-Glo MT Cell Viability Assay in HEK293 cells - 40 hour (AID 1224874); settings: RealTime-Glo luminescence; max response: stronger effect = lower value; also: nearly all actives have a fitted effect of over 50% in size; also: potency is read from the fitted curve at half-maximal effect
# Summary of the method: (§1)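 Luminescence, which tracks viable cell number through reduction of the prosubstrate to a NanoLuc substrate, was read over continuous 37 C culture. Cells (600/well) were premixed with reagent and rested 5 h before 23 nL of compound in DMSO was pinned.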
# [3] = A CellTox Green Cytotoxicity Assay to monitor cytotoxicity in HEK293 cells - 24 hour (AID 1224875); also: series mostly up to about 77 µM; nearly all actives have a fitted effect of over 45% in size
# Summary of the method: (§2)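 Fluorescence from a DNA-binding dye excluded by viable cells was measured repeatedly in the same HEK293 wells (600 cells/well) during continuous compound exposure at 37 C. Each assay gives one read point: 0, 8, 16, 24, 32 or 40 h.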
# [4] = A CellTox Green Cytotoxicity Assay to monitor cytotoxicity in HepG2 cells - 16 hour (AID 1224876); also: nearly all actives have a fitted effect of over 45% in size; also: potency is read from the fitted curve at half-maximal effect
# Summary of the method: (§3)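 Real-time cytotoxicity: fluorescence of a cell-impermeant cyanine dye binding DNA of dead HepG2 cells, measured repeatedly (0–40 h) during compound exposure at 37 C. Cells seeded 600/well with reagent, dosed after 5 h.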
# [5] = qHTS RealTime-Glo MT Cell Viability Assay in HepG2 cells - 32 hour (AID 1224877); also: nearly all actives have a fitted effect of over 55% in size; also: potency is read from the fitted curve at half-maximal effect
# Summary of the method: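 Luminescence read-out: viable HepG2 cells reduce a prosubstrate to a NanoLuc substrate, giving a signal proportional to live cell number. Reads taken at 0, 8, 16, 24, 32 and 40 h of compound exposure at 37 C.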
# [6] = qHTS RealTime-Glo MT Cell Viability Assay in HEK293 cells - 0 hour (AID 1224880); also: top concentration of the series differs between compounds; nearly all actives have a fitted effect of over 45% in size
# Summary of the method: as §1
# [7] = A CellTox Green Cytotoxicity Assay to monitor cytotoxicity in HEK293 cells - 32 hour (AID 1224881); also: nearly all actives have a fitted effect of over 40% in size; also: potency is read from the fitted curve at half-maximal effect
# Summary of the method: as §2
# [8] = A CellTox Green Cytotoxicity Assay to monitor cytotoxicity in HepG2 cells - 0 hour (AID 1224882); also: nearly all actives have a fitted effect of over 35% in size
# Summary of the method: as §3
# [9] = A CellTox Green Cytotoxicity Assay to monitor cytotoxicity in HepG2 cells - 24 hour (AID 1224878); also: nearly all actives have a fitted effect of over 45% in size; also: potency is read from the fitted curve at half-maximal effect
# Summary of the method: as §3
# [10] = A CellTox Green Cytotoxicity Assay to monitor cytotoxicity in HepG2 cells - 40 hour (AID 1224879); also: nearly all actives have a fitted effect of over 40% in size; also: potency is read from the fitted curve at half-maximal effect
# Summary of the method: as §3
Structure (SMILES),Potency [1],max response [2],Potency [3],Potency [4],Potency [5],outcome [6],Potency [7],Potency [8],Potency [2],Potency [9],Potency [10]
Oc1ccccc1-c1ccccc1,inactive,-9.5% (inactive) [middle of 4 runs],inactive,inactive,inactive,inactive,inactive,inactive,,,
CCCCCCCCCCCCCC[P+](CCCCCC)(CCCCCC)CCCCCC,17.5 µM (active) and 19.7 µM (active) and inactive,,,12.4 µM (active) and 22.1 µM (active) and inactive,11 µM (active) and 19.7 µM (active) and inactive,inactive,12.4 µM (active) and 19.7 µM (active),inactive,2.47 µM (active) and 1.75 µM (active) and 1.23 µM (active),11 µM (active) and 17.5 µM (active) and inactive,12.4 µM (active) and 17.5 µM (active) and 48.9 µM (active)
O=c1nc(O)n(Cl)c(=O)n1Cl,inactive,3.95% (inactive) and 2.22% (inactive),inactive,inactive,inactive,inactive,inactive,inactive,,inactive,inactive
